PubChem BioAssay (NCATS)
Results filed as inconclusive are left out. Unless noted, calls follow the shape of the dose curve; as a rule, active = well fitted curve in either direction with a large enough effect (not every such curve was filed as active); inconclusive = small, poorly fitted or top-dose-only effect, or another doubt; inactive = flat fitted curve, though single readings scatter.

Assays:
[1] = AP1 Signaling Pathway (AID 357); conditions: ME-180 AP-1-bla reporter, EGF-induced, beta-lactamase ratio, 5 h; at 17.2 µM (top of the series) unless noted;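 also: ME-180 reporter cells stimulated with EGF at its EC50 level; % is scaled to controls: 0 for no effect and ±100 for the full control effect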
Outline: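 AP-1-bla ME-180 cells, Opti-MEM + 0.5% dialyzed FBS, plated overnight 37 °C. Cpd titration + EC50 EGF, 5 h 37 °C. CCF4 2.5 h RT; ex 405, em 460/530 ratio → %activity, AC50.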

[2] = NFAT Signaling Pathway (AID 444); conditions: Jurkat NFAT-bla M1, carbachol, beta-lactamase ratio, 5 h; at 17.2 µM (top of the series) unless noted;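 also: carbachol stimulus at about its EC50 of 1 µM final; % is scaled to controls: 0 for no effect and ±100 for the full control effect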
Outline: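 Read-out: CCF4 FRET ratio (460 nm/530 nm) after 1 h RT dye loading, used for %activity and AC50 from titration series. Cells: Jurkat NFAT-β-lactamase/M1 line, treated with compound plus 1 uM carbachol for 5 h, 37 °C.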

[3] = Stat Signaling Pathway (AID 446); conditions: ME-180 (cervical carcinoma) SIE beta-lactamase reporter, IL-6 stimulated, 5 h; at 17.2 µM (top of the series) unless noted;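 also: ME-180 cervical cancer cells given 40 pM IL-6 alongside compound; SIE-controlled beta-lactamase reporter measured as 460/530 nm FRET emission ratio; % is scaled to controls: 0 for no effect and ±100 for the full control effect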
Outline: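 Compound effects on IL-6-induced STAT reporter activity were measured in ME-180 cells. After overnight culture, cells were co-treated with 40 pM IL-6 for 5 hrs before beta-lactamase substrate loading at room temperature.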

[4] = target: Glucocorticoid receptor (Homo sapiens) (UniProt P04150); experiment: GR-GFP Redistribution (AID 450;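 active = compounds whose dose series gives a full or clear partial fitted curve of increased nuclear translocation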; also: potency is read from the fitted curve at half-maximal effect)
Chain of Glucocorticoid receptor (Homo sapiens) (P04150 whole entry, looked up): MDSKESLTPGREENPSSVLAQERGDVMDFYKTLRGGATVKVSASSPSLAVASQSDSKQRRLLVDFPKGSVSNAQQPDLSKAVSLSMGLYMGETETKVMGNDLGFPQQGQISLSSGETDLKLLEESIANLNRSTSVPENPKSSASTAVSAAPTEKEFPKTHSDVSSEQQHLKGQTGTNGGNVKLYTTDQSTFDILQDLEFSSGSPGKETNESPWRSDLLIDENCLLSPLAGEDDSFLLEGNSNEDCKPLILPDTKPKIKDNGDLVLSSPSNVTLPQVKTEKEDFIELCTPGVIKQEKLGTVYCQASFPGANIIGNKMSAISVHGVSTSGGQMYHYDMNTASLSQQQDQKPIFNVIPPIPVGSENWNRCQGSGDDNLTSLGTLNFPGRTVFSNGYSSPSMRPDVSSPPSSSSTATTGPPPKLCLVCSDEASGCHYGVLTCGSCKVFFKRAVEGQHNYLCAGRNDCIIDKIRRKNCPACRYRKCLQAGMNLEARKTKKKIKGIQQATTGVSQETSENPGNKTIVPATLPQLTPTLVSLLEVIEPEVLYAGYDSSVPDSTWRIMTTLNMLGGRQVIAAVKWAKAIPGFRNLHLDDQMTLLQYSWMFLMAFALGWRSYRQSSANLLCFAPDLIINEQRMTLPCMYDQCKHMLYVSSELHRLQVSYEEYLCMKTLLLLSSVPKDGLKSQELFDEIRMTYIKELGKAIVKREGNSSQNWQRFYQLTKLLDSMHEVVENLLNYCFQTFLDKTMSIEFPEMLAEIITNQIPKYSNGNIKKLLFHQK

CCOC(=O)C1=C(C)N=C2SC(C)C(=O)N2C1c1ccc(OC(C)=O)c(OC)c1 (centres undefined)
inactive: activity change, negative = inhibition [1] -14.1% | activity change, negative = inhibition [2] 10.3% | activity, negative = inhibition [3] -17.1% | Potency [4] > 20.6 µM

CCOC(=O)C1CSc2[nH]c(=O)sc2C1c1ccccc1 (centres undefined)
inactive: activity change, negative = inhibition [1] 0.248% | activity change, negative = inhibition [2] -1.24% | activity, negative = inhibition [3] -1.01% | Potency [4] > 20.6 µM

CN1CC(=O)Nc2ccc(F)cc2C1=O
inactive: activity change, negative = inhibition [1] 13.4% | activity change, negative = inhibition [2] -4.14% | activity, negative = inhibition [3] 3.5% | Potency [4] > 20.6 µM

Cn1c(=O)n(CCC(=O)O)c2ccccc21
inactive: activity change, negative = inhibition [1] 11.6% | activity change, negative = inhibition [2] 2% | activity, negative = inhibition [3] 2.26% | Potency [4] > 20.6 µM

CC(C(=O)NC(=O)NCc1ccccc1)N1C(=O)c2ccccc2C1=O (centres undefined)
inactive: activity change, negative = inhibition [1] -0.38% | activity change, negative = inhibition [2] -0.399% | activity, negative = inhibition [3] 14.7% | Potency [4] > 20.6 µM

Cc1c(C)[n+](=O)c2c(n1[O-])CCC2
inactive: activity change, negative = inhibition [1] 0.615% | activity change, negative = inhibition [2] -5.07% | activity, negative = inhibition [3] -0.102% | Potency [4] > 20.6 µM

COc1ccc(C(=O)Nc2ccccc2N2CCOCC2)cc1Br
inactive: activity change, negative = inhibition [1] -21.1% | activity change, negative = inhibition [2] 9.59% | activity, negative = inhibition [3] -8.26% | Potency [4] > 20.6 µM

Cc1cc(=O)oc(C)c1C(=O)NCC(C)C
inactive: activity change, negative = inhibition [1] 0.878% | activity change, negative = inhibition [2] -1.32% | activity, negative = inhibition [3] 8.66% | Potency [4] > 20.6 µM

Cc1nc2sc(C)c(C)c2c(=O)o1
inactive: activity change, negative = inhibition [1] -1.58% | activity change, negative = inhibition [2] 4.96% | activity, negative = inhibition [3] -1.71% | Potency [4] > 20.6 µM

COc1ccc(/C(O)=C2/C(=O)C(=O)N(CCCN(C)C)C2c2ccccc2)cc1OC (centres undefined)
inactive: activity change, negative = inhibition [1] -9.48% | activity change, negative = inhibition [2] -0.461% | activity, negative = inhibition [3] 8.71% | Potency [4] > 20.6 µM

CCO/C(C)=N/n1c2nc3ccccc3nc2c2c(=O)n(CC(C)C)c(C)nc21
inactive: activity change, negative = inhibition [1] -19.8% | activity change, negative = inhibition [2] 12.6% | activity, negative = inhibition [3] -8.62% | Potency [4] > 20.6 µM

COC(=O)c1cc(Br)c(=O)n(-c2cc(C)on2)c1
inactive: activity change, negative = inhibition [1] 8.72% | activity change, negative = inhibition [2] 12.9% | activity, negative = inhibition [3] 7.11% | Potency [4] > 20.6 µM

c1ccc(CN2CCN(c3nc(-c4ccccn4)nc4ccccc34)CC2)cc1
inactive: activity change, negative = inhibition [1] 14.9% | activity change, negative = inhibition [2] -29% | activity, negative = inhibition [3] 6.73% | Potency [4] > 20.6 µM

CCOC(=O)C1=C(C)OC(N)=C(C#N)C1c1cc2ccccc2nc1N1CCCCC1 (centres undefined)
inactive: activity change, negative = inhibition [1] -11.2% | activity change, negative = inhibition [2] -20.1% | activity, negative = inhibition [3] 13.8% | Potency [4] > 20.6 µM

COc1ccc(C2(CN(C(C)=O)C(C)=O)CCCC2)cc1OC
inactive: activity change, negative = inhibition [1] 4.19% | activity change, negative = inhibition [2] 4.27% | activity, negative = inhibition [3] 1.89% | Potency [4] > 20.6 µM

COc1cc(S(=O)(=O)N2CCN(C)CC2)c(OC)cc1Br
inactive: activity change, negative = inhibition [1] 9.1% | activity change, negative = inhibition [2] -13.8% | activity, negative = inhibition [3] 3.25% | Potency [4] > 20.6 µM

CCn1nnc(C(=O)O)c1C(=O)O
inactive: activity change, negative = inhibition [1] 3.44% | activity change, negative = inhibition [2] 3.87% | activity, negative = inhibition [3] 1.11% | Potency [4] > 20.6 µM

COc1ccc(C2C(C#N)=C(C)NC3=C2C(=O)c2ccccc23)cc1 (centres undefined)
inactive: activity change, negative = inhibition [1] -6.13% | activity change, negative = inhibition [2] -27.8% | activity, negative = inhibition [3] -7.06% | Potency [4] > 20.6 µM

CCOc1nc(Oc2cccc(C(=O)O)c2)nc(Oc2cccc(C(=O)O)c2)n1
inactive: activity change, negative = inhibition [1] 29.4% | activity change, negative = inhibition [2] 0.693% | activity, negative = inhibition [3] 8.24% | Potency [4] > 20.6 µM

C/C(=C\C(=O)O)CC(=O)O
inactive: activity change, negative = inhibition [1] -2.96% | activity change, negative = inhibition [2] -2% | activity, negative = inhibition [3] 7.83% | Potency [4] > 20.6 µM

COC(=O)CN1C2(C#N)CCCCC2CC2CCCCC21C#N (centres undefined)
inactive: activity change, negative = inhibition [1] 2.79% | activity change, negative = inhibition [2] -12.3% | activity, negative = inhibition [3] 13% | Potency [4] > 20.6 µM

CN1CCN(c2ncnc3c2[nH]c2ccc(F)cc23)CC1
inactive: activity change, negative = inhibition [1] 7.75% | activity change, negative = inhibition [2] -5.03% | activity, negative = inhibition [3] 11.7% | Potency [4] > 20.6 µM

CCOC(=O)c1[nH]c2ccc(OC)cc2c1C
inactive: activity change, negative = inhibition [1] -0.35% | activity change, negative = inhibition [2] -6.84% | activity, negative = inhibition [3] 6% | Potency [4] > 20.6 µM

O=S(=O)(N[C@@H]1C[C@H]2CC[C@@H]1C2)c1cccs1
inactive: activity change, negative = inhibition [1] -5.92% | activity change, negative = inhibition [2] -11.3% | activity, negative = inhibition [3] -0.621% | Potency [4] > 20.6 µM

O=C(O)CCSc1ccc2ccccc2n1
inactive: activity change, negative = inhibition [1] 14.9% | activity change, negative = inhibition [2] 11.5% | activity, negative = inhibition [3] 0.928% | Potency [4] > 20.6 µM

CCCOc1ccc(/C(O)=C2/C(=O)C(=O)N(CCN3CCOCC3)C2c2ccccc2)cc1 (centres undefined)
inactive: activity change, negative = inhibition [1] -16.7% | activity change, negative = inhibition [2] 4.9% | activity, negative = inhibition [3] -4.33% | Potency [4] > 20.6 µM
